# Screens deposited in PubChem BioAssay by several laboratories.
# CYP2C9 activ = increases human cytochrome P450 2C9 activity; activation factor at 5 µM; recombinant CYP2C9, luciferin-H conversion, luminescence; active compounds read high; factor 1 = untreated enzyme, 0 = blocked; 1.4% of 96,000 active; P11712; AID 1024;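 active = activation factor of 2 or more for CYP2C9 at a 5 µM dose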;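 note: 0 = sulfaphenazole-blocked wells and 1 = vehicle-only wells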
# Target sequence (P11712 whole entry, looked up): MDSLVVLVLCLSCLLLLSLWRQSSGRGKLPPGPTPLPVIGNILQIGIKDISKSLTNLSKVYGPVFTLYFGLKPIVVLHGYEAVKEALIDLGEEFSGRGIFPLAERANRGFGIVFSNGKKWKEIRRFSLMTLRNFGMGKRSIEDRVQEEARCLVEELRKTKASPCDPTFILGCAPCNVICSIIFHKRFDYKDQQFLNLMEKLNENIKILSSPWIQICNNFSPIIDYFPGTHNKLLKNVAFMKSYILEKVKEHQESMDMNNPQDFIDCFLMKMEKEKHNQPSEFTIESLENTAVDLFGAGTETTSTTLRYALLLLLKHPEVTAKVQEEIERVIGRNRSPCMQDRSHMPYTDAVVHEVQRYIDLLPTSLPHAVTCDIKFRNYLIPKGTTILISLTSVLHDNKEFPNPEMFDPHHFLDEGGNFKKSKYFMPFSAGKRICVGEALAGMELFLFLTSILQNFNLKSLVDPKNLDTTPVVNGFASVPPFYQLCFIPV
# CYP2C19 activ = activators of human cytochrome P450 2C19 | P33261 | recombinant CYP2C19, luciferin-H EGE luminescence; active compounds read high; 0 = fully inhibited enzyme, 1 = untreated enzyme | activation factor at 5 µM | 96,000 tested, under 10 active | AID 1025;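 active = activation factor of at least 2 at 5 µM in the primary screen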;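 note: 0 = wells with 2.5 mM tranylcypromine and 1 = vehicle-only wells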
# CYP2C19 inh = inhibitors of human CYP2C19; 21% of 96,000 active; P33261; CYP2C19 Supersomes, luciferin-H EGE luminescence, 30 min; inhibition, % at 5 µM;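 active = CYP2C19 inhibition above a set limit at 5 µM in the primary screen, cut at about 50% in these data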;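 note: plate controls were negative control wells for no effect and 2.5 mM tranylcypromine positive control for full effect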
# CYP2C9 inhib = inhibitors of human CYP2C9. inhibition, % at 5 µM. 20% of 96,000 active. CYP2C9 Supersomes, luciferin-H conversion, luminescence. P11712;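 active = blocking of liver enzyme CYP2C9 beyond about 50% at 5 µM, limit read from the data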
# MRP1 act = MRP-1 activation; H69AR cells + doxorubicin, viability rescue, CellTiter-Glo; AID 799; viability increase, % at 10 µM; 0.61% of 140,000 active;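 active = viability gain under doxorubicin at or above a set limit, the compound median plus 3 SD, cut at about 4.7% in these data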;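 note: MRP-1 overexpressing cells given doxorubicin 25 µM after compound pretreatment; 18-22 h compound pretreatment then 72 h with doxorubicin before readout; 0% = doxorubicin-only wells and 100% = vehicle-treated cells without doxorubicin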
# MRP resist rev = compounds reversing MRP-mediated drug resistance | H69AR cells + 2 uM doxorubicin, CellTiter-Glo, 72 h | differential viability (reversal), % at 10 µM | 0.04% of 85,000 active | AID 602;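 active = viability drop by adding the cancer drug above about 55%, with treated viability meeting a 40% cutoff, limit read from the data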;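 note: viability without doxorubicin minus viability with 2 µM doxorubicin for each compound; larger differential means the compound sensitizes cells more to doxorubicin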
# Active calls of the source: *; . = not tested or not shown. A selection: hits, their analogues and other compounds. The true share with any hit is near 21%.
SMILES,CYP2C9 activ,CYP2C19 activ,CYP2C19 inh,CYP2C9 inhib,MRP1 act,MRP resist rev
CCCCS(=O)(=O)Nc1ccc2c(c1)ncn2C1CCCCC1,0.2,0.9,11.3,84.8*,-2.4,1.7
O=C(CCn1c(=S)[nH]c2cc3c(cc2c1=O)OCO3)N1CCN(c2ccccn2)CC1,.,.,.,.,.,-6.6
CCc1nnc(NC(=O)CCC(=O)N2CCN(CCOc3ccc(C)cc3)CC2)s1,0.7,0.8,17.0,29.4,5.6*,7.7
O=C(c1ccco1)N(CCC(c1ccccc1)c1ccco1)Cc1ccc(F)cc1 (centres undefined),0.1,0.7,34.0,85.3*,-0.9,.
CC(C)NC(=S)NC(=O)/C=C/c1cccc2ccccc12,.,.,.,.,-4.5,.
OC1(C2(O)CC(c3ccccc3)ON2)CCCCC1 (centres undefined),0.9,0.2,77.0*,10.2,-1.9,-11.2
COc1ccc(-c2cc(C(F)(F)F)nc(SCC(=O)N3CCOCC3)n2)cc1OC,0.2,0.6,37.1,84.3*,-3.9,-13.0
Cc1ccc(Nc2nc3nonc3[nH]c2=O)cc1C,0.4,1.1,-9.3,58.3*,1.5,-9.7
CCOc1ccc(S(=O)(=O)N(CC)CC)cc1NS(=O)(=O)c1ccc(F)c(F)c1F,.,.,.,.,-1.0,.
Cn1c(SCC(=O)NCc2ccccc2)nc2ccccc21,4.5*,0.6,39.9,-345.3,-0.6,-9.9
CCOC(=O)C(NC(=O)Nc1ccc(O)cc1)(c1ccccc1)C(F)(F)F (centres undefined),.,.,.,.,0.4,.
CSc1ccccc1NC(=O)CN(C1CCCCC1)S(C)(=O)=O,0.1,0.1,92.9*,90.0*,-2.2,7.2
CC(C)CCCC(C)NS(=O)(=O)Cc1ccccc1 (centres undefined),0.1,0.5,54.7*,91.9*,0.2,21.0
Cc1ccc(NC(=O)CSc2nc(N)c3cc4c(nc3n2)CCCC4)cc1,.,.,.,.,-0.9,.
CC(/C=C/c1ccc2c(c1)OCO2)=N/NC(=O)c1ccc(C)nc1,.,.,.,.,-2.4,.
CCn1c(=O)c2c3c(sc2n(C)c1=O)CCC3,1,1,0.6,1.8,0.3,1.4
CCCn1nnnc1SCC(=O)Nc1cccc(NC(=O)c2ccco2)c1,0.4,0.2,75.1*,59.8*,-0.9,4.0
CCn1nc(C)c(/C=C/C(=O)Nc2ccc(C)cc2C)c1C,.,.,.,.,-1.4,.
O=C(Nc1ccc(F)cc1F)c1cccnc1,0.5,0.8,16.5,46.0,0.5,1.7
CCCCNS(=O)(=O)c1ccc2c(c1)oc(=O)n2CC(=O)OCC,0.3,0.8,17.7,72.3*,0.3,5.1
COc1ccc(S(=O)(=O)Nc2cc(C)c(O)c(S(=O)(=O)c3ccccc3)c2)cc1,0.2,0.5,53.0*,79.3*,0.2,15.3
CC(C)(C)c1cc(CCC(=O)N2CCNCC2)c(C(C)(C)C)cc1O,0.3,0.9,5.9,74.4*,-1.0,7.3
CC1(C)C(C=C(Cl)Cl)C1C(=O)N(Cc1ccccc1Cl)C1CCS(=O)(=O)C1 (centres undefined),.,.,.,.,-3.6,.
Cc1ccc(C)c(NS(=O)(=O)c2c(C)ccc3nsnc23)c1,0.6,0.7,33.5,36.5,1.0,17.5
O=C1c2ccccc2C(=O)N1/N=C/c1ccc(O)c(O)c1,.,.,.,.,-2.9,.
SMILES,CYP2C9 activ,CYP2C19 activ,CYP2C19 inh,CYP2C9 inhib,MRP1 act,MRP resist rev
CCOC(=O)c1ccc2c(c1)nc(SCC(=O)c1ccco1)n2CC,0.3,0.8,20.6,69.3*,-0.7,4.0
COc1ccc(C2CC(c3ccccc3)Nc3nc(N)nn32)cc1 (centres undefined),1,0.9,8.6,1.9,-2.4,-7.2
O=C(CN(Cc1cccs1)C(=O)CNS(=O)(=O)c1ccccc1)NCc1ccco1,0.7,0.5,52.5*,27.2,-2.6,9.1
CCOC(=O)C(Cc1ccc(NC(=O)/C(=C\c2ccccc2)NC(=O)c2ccccc2)cc1)N1C(=O)c2ccccc2C1=O (centres undefined),.,.,.,.,-5.5,.
Cc1c(C(=O)C(=O)N2CCCc3ccccc32)c2ccccc2n1C,.,.,.,.,-3.7,.
CCN1CCN(c2ncnc3c2sc(=S)n3-c2ccccc2)CC1,0.9,0.9,9.9,12.0,-3.0,4.3
COc1cc(NC(=O)CN2c3ccccc3CC2C)cc(OC)c1OC (centres undefined),0.2,0.3,69.4*,80.8*,-5.2,.
Cc1ccc(-c2nc3ccccn3c2NCc2ccc3c(c2)OCO3)cc1,0.3,0.2,80.0*,72.3*,-3.6,8.6
O=C(CCl)Nc1cccc(-c2cnc3ccccc3n2)c1,1.3,0.2,79.8*,-30.9,-2.6,0.5
Cc1ccc(NC(=O)c2ccc3ccccc3n2)nc1,0.7,0.8,16.5,29.2,-3.6,-34.6
CCS(=O)CCSc1nc2ccccc2s1 (centres undefined),1.4,0.8,15.0,-36.8,-2.5,-13.3
O=C(CCCC1=NS(=O)(=O)c2ccccc2N1)N1CCN(c2ccc(Cl)cc2)CC1,.,.,.,.,-1.9,-0.3
CCN(CC)c1ccc(C2C(C(=O)Nc3ccccn3)=C(C)NC3=C2C(=O)CC(C)(C)C3)cc1 (centres undefined),0.1,0.6,42.2,93.9*,-0.3,21.4
O=C(Cc1csc(Nc2nc(=S)[nH]c3ccccc23)n1)NCc1cccc(Cl)c1,0.2,0.7,31.3,82.8*,-4.7,.
O[C@@H](CNC[C@H](O)c1ccccc1)c1ccccc1,.,.,.,.,-0.2,0.8
O=C(CCCn1c(=S)[nH]c2cc3c(cc2c1=O)OCO3)N1CCN(c2ccccc2)CC1,0.2,0.8,21.0,79.7*,2.4,-2.3
CCOc1ccc(CNC(=S)N/N=C/c2ccncc2)cc1,.,.,.,.,-1.5,.
O=C(COC(=O)CCCc1c[nH]c2ccccc12)Nc1ccc2c(c1)OCO2,0.8,0.3,72.6*,21.5,-3.9,9.9
Cc1cc(C(F)(F)F)n2nc(-c3cnn(C)c3C(F)(F)F)c(Cl)c2n1,0.3,0.5,51.2*,72.1*,-5.0,.
CCOC(=O)C1CCCN(C(=O)c2cnn3c(C(F)F)cc(-c4ccc(C)cc4)nc23)C1 (centres undefined),0.3,0.7,28.0,73.3*,-1.5,7.6
O=c1cc(/C=C/c2ccccc2)oc2ccccc12,0.2,0.4,61.6*,78.6*,-2.9,.
COc1cc(C2C(C(=O)c3ccc(C)o3)=C(O)C(=O)N2c2cc(C)on2)cc(Br)c1O (centres undefined),0.3,1,-4.1,65.6*,0.5,5.9
CN1C(=O)C2(C(C#N)=C(N)Oc3c2oc(CO)cc3=O)c2ccccc21 (centres undefined),1.1,1.1,-11.9,-7.0,-0.3,5.5
O=C(COc1ccccc1)Nc1nn[nH]n1,0.9,1,-3.3,7.0,-0.1,6.9
CCCCOc1ccc(-c2c(C#N)c(N)nc(SCC(N)=O)c2C#N)cc1,0.6,0.7,26.8,39.3,-6.4,-10.8
O=C(Nc1ccc(F)cc1)C(c1ccccc1)N1CCN(C(=O)c2ccco2)CC1 (centres undefined),0.3,0.8,22.0,71.0*,-1.2,.
CN(C)C(CNC(=O)c1cccc(S(=O)(=O)N2CC3(C)CC2CC(C)(C)C3)c1)c1ccco1 (centres undefined),0.3,0.3,74.9*,72.8*,-2.2,4.4
